In PubChem BioAssay (NCATS):
Where “and” joins values, the source holds several entries; their conditions need not be identical. Equal values may be shown once. Inconclusive results are not listed. Calls of active or inactive are those of the source. Unless noted, the call rests on the fitted dose curve; in most records, active means well fitted curve in the direction sought with a large enough effect; inconclusive means small, poorly fitted or top-dose-only effect, or another doubt; inactive means no such curve, though single readings can be large; an effect the other way counts as inactive or inconclusive.

Experiments:
[1] = qHTS for compounds that reverse cellular toxicity of Amyloid beta (A-beta) peptide in yeast: LOPAC Validation Assay (AID 720559);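 further: plate controls were DMSO for no effect and equimolar ferric chloride plus clioquinol rescue for full effect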
Summary of the method: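 Here, A-beta-toxic yeast grow with test compounds at 30 C for 48 hr before optical density at 600 nm is recorded; data are normalized against DMSO and the FeCl3-clioquinol control.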

[2] = qHTS for Activators of Parkin Expression: LOPAC Validation Assay (NLuc Reporter) (AID 720572; further: potency means the concentration at half of the fitted maximal effect)
Summary of the method: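 NLuc signal, read 10 min after reagent and following a prior FLuc read, is normalized to DMSO (0) and positive controls (100%). Cells: neuronal Parkin-promoter coincidence reporter line; compounds tested 7-point, 24 h, 37 C, 5% CO2.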

[3] = qHTS for Activators of Parkin Expression: LOPAC Validation Assay (FLuc Reporter) (AID 720573)
Summary of the method: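 Readout is FLuc luminescence from neuronal reporter cells (Parkin promoter, FLuc plus NLuc) after 24 h compound exposure in dose response. Values normalized to neutral DMSO and positive-control compounds.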

[4] = biological target: T1, Hexokinase-4 (Homo sapiens) + Glucokinase regulatory protein (Homo sapiens) (UniProt P35557+Q14397); experiment: qHTS assay for inhibitors of recombinant human GCK-GKRP interaction: Diaphorase-coupled assay (AID 743205)
Summary of the method: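 Signal derives from resorufin generated by diaphorase, linked to GCK turnover of glucose (5 mM) and ATP (0.4 mM). Enzyme complex was added after a 20-minute compound preincubation and monitored for 30 minutes.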

[5] = biological target: T1, Hexokinase-4 (Homo sapiens) + Glucokinase regulatory protein (Homo sapiens); experiment: qHTS assay for inhibitors of recombinant human GCK-GKRP interaction: ADP-Glo assay (AID 743206);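 further: plate controls were DMSO plus enzyme for no effect and no enzyme for full effect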
Summary of the method: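 Pin-transferred compounds meet a 15 nM GST-GCK/15 nM FLAG-GKRP/2 uM S6P mix (dispense concentrations). ATP is then added to 0.4 mM final with 5 mM glucose, and the reaction runs 60 min at room temperature. ADP is quantified luminescently.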

[6] = biological target: T1, Hexokinase-4 (Homo sapiens) + Glucokinase regulatory protein (Homo sapiens); experiment: qHTS assay for inhibitors of recombinant human GCK-GKRP interaction: HTRF assay (AID 743207);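 further: 0% = DMSO with GCK present and -100% = DMSO wells lacking GCK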
Summary of the method: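 Titration screening format: recombinant GST-GCK and FLAG-GKRP at 5 nM, S6P at 2 uM, labelled anti-tag antibodies, 60 min at RT, dual-wavelength HTRF readout.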

[7] = qHTS Assay for Identifying Gametocytocidal Compounds (AID 743244); further: potency means the concentration at half of the fitted maximal effect;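 on max response: on the % scale 0 is the no-effect control and ±100 the full control effect; actives lower the fluorescent signal which means gametocytes are killed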; settings: P. falciparum 3D7 stage III-V gametocytes, alamarBlue, 72 h; max response: stronger effect = lower value
Summary of the method: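 In this qHTS viability screen, late-stage 3D7 gametocytes are incubated with compound for 72 h, then with alamarBlue for 24 h; reduced resorufin fluorescence marks killing.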

[8] = qHTS profiling of the MIPE4 collection as inhibitors of Plasmodium falciparum (DD2) proliferation (AID 743345; call rule not given here); settings: P. falciparum Dd2 in erythrocytes, SYBR Green DNA, 72 h; at 28.5 µM (top of the series)
Summary of the method: (§1)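 Parasite DNA was quantified by SYBR Green I fluorescence (ex 485, em 535 nm) after overnight lysis in saponin/Triton buffer at room temperature. Cultures at 0.3% parasitemia and 2.5% hematocrit were first exposed to compound for 72 h at 37 C; signals were normalised to artemisinin (0.29 uM) and vehicle wells.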

[9] = qHTS profiling of the MIPE4 collection as inhibitors of Plasmodium falciparum (HB3) proliferation (AID 743347; call rule not given here;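 further: plate controls were DMSO vehicle wells for no effect and artemisinin wells for full effect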); settings: P. falciparum HB3 in erythrocytes, SYBR Green DNA, 72 h; at 28.5 µM (top of the series)
Summary of the method: as §1

[10] = qHTS assay for measurement of the activity of small molecule inhibitors on Zika virus induced Caspase-3 activity in human iPSC derived neural progenitor cells (hNPCs) (AID 1224857); further: % of control where 0% means no effect; nearly all actives have a fitted effect of over 65% in size
Summary of the method: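 In medium with heparin 2 ug/ml and cyclopamine 2 uM, hNPCs (350 cells/well) received compound for one hour and then Zika virus at 2 FFU/cell; caspase activity was measured by Caspase-Glo 3/7 luminescence 6 h post-infection.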

[11] = qHTS profiling for inhibitors of Plasmodium falciparum (3D7) proliferation (AID 743322);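 further: infected erythrocytes exposed to compound for 72 h before lysis; 100% = DMSO vehicle wells and 0% = 0.29 µM artemisinin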; settings: P. falciparum 3D7 proliferation; at 28.7 µM (top of the series)
Summary of the method: as §1

[12] = qHTS profiling for inhibitors of Plasmodium falciparum (DD2) proliferation (AID 743323; call rule not given here); settings: lower = more inhibition; at 28.7 µM (top of the series)
Summary of the method: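 P. falciparum Dd2-infected erythrocytes (0.3% parasitemia, 2.5% hematocrit) exposed 72 h at 37 C, 5% CO2. Lysis with SYBR Green, overnight at room temperature, fluorescence 485/535 nm; normalized to 0.29 uM artemisinin and DMSO.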

[13] = qHTS profiling for inhibitors of Plasmodium falciparum (HB3) proliferation (AID 743324); settings: Plasmodium falciparum HB3 blood-stage proliferation; at 28.7 µM (top of the series);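 further: 100% = DMSO vehicle wells and 0% = artemisinin-treated control wells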
Summary of the method: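 SYBR Green fluorescence (485 ex/535 em) of lysed cultures, incubated overnight at room temperature in the dark, quantifies parasite DNA. Infected erythrocytes at 0.3% parasitemia and 2.5% hematocrit were exposed 72 h; values normalized to DMSO and 0.29 uM artemisinin controls.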

T1 sequence (P35557 whole entry, looked up): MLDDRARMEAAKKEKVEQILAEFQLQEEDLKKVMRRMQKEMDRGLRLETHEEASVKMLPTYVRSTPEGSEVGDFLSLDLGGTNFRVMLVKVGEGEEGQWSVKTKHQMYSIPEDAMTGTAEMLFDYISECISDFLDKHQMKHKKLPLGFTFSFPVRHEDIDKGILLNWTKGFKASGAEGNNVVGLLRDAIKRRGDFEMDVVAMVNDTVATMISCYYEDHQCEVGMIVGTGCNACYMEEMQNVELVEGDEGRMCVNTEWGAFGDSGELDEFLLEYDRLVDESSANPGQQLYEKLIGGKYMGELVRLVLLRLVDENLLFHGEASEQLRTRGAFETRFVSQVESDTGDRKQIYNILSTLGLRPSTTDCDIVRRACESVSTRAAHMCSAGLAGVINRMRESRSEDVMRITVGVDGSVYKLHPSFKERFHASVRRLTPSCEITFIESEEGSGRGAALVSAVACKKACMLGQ
T1 sequence (Q14397 whole entry, looked up): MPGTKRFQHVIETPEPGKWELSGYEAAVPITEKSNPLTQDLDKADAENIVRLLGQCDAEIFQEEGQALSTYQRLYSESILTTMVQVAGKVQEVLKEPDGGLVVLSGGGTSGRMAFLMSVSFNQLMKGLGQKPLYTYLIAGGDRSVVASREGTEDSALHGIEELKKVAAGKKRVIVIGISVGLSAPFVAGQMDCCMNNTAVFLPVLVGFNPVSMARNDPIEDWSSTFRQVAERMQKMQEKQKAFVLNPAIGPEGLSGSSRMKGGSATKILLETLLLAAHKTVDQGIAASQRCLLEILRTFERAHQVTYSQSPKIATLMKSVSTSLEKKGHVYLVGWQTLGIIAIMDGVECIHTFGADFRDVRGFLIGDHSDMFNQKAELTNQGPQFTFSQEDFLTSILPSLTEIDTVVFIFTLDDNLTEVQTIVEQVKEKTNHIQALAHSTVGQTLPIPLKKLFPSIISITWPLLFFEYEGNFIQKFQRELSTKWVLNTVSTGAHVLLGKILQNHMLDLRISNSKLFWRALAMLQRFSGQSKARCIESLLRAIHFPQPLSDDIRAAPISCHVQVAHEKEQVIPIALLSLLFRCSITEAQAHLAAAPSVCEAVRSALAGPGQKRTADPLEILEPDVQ

COc1ccc2c(c1)/C(=C/c1cnc[nH]1)C(=O)N2
inactive: outcome [1] | outcome [3] | Potency [4] | outcome [5] | outcome [6]
active: Potency [2] 23.1 µM

C=CCN(C1=NCCN1)c1c(Cl)cccc1Cl
inactive: outcome [1] | Potency [2] | outcome [3] | Potency [4] | outcome [5] | outcome [6] | max response [7] -1.3% and 35.7%

CCNC(=O)[C@H]1O[C@@H](n2cnc3c(N)ncnc32)[C@H](O)[C@@H]1O
inactive: outcome [1] | Potency [2] | outcome [3] | Potency [4] | outcome [5] | outcome [6] | max response [7] -1.58%

CC(C)[C@@]1(NC(=O)[C@@H]2C[C@@H]3c4cccc5[nH]cc(c45)C[C@H]3N(C)C2)O[C@@]2(O)[C@@H]3CCCN3C(=O)[C@H](Cc3ccccc3)N2C1=O
inactive: outcome [1] | Potency [2] | outcome [3] | Potency [4] | outcome [5] | outcome [6]
active: Potency [7] 5.01 µM

CN(N=O)c1ccc(O)c(O)c1
active: Potency [7] 1 µM
inactive: outcome [1] | Potency [2] | outcome [3] | Potency [4]

N[C@@H](Cn1ccc(=O)[nH]c1=O)C(=O)O
inactive: outcome [1] | Potency [2] | outcome [3] | Potency [4] | outcome [5] | outcome [6] | max response [7] 15.1%

CN1CC[C@@]2(C)c3cc(O)ccc3N(C)C12 (stereo partly specified)
inactive: outcome [1] | Potency [2] | outcome [3] | Potency [4] | outcome [5] | outcome [6]

C[Se]C[C@H](N)C(=O)O
inactive: outcome [1] | Potency [2] | outcome [3] | Potency [4] | outcome [5] | outcome [6]

CCN(CCCl)Cc1ccccc1Br
inactive: outcome [1] | Potency [2] | outcome [3] | Potency [4] | outcome [5] | outcome [6] | max response [7] -1.83%

CC(C)(O)[C@@H]1C2OC(=O)[C@@H]1[C@]1(O)C[C@H]3O[C@]34C(=O)O[C@H]2[C@]14C (tested in a mixture with another compound)
inactive: outcome [1] | Potency [2] | outcome [3] | Potency [4] | outcome [5] | outcome [6] | max response [7] 18.2%

N#CCCN
inactive: outcome [1] | Potency [2] | outcome [3] | Potency [4] | outcome [5] | outcome [6] | max response [7] 15.8%

COc1ccc2c(c1)c(CCN1CCOCC1)c(C)n2C(=O)c1cccc(Cl)c1Cl
inactive: outcome [1] | Potency [2] | outcome [3] | Potency [4] | outcome [5] | outcome [6]

N[C@@H](CCl)C(=O)O
inactive: outcome [1] | Potency [2] | outcome [3] | Potency [4] | outcome [5] | outcome [6]

C=CCN1CC[C@]23c4c5ccc(O)c4O[C@@H]2/C(=N/N=C2\CC[C@@]4(O)C6Cc7ccc(O)c8c7[C@@]4(CCN6CC=C)[C@@H]2O8)CC[C@@]3(O)C1C5
inactive: outcome [1] | Potency [2] | outcome [3] | Potency [4] | outcome [5] | outcome [6]

CCCn1c(C)c(C(=O)c2ccc3ccccc3c2)c2ccccc21
inactive: outcome [1] | Potency [2] | outcome [3] | Potency [4] | outcome [5] | outcome [6] | max response [7] 6.14%

C=CCN1CCc2cccc3c2[C@H]1Cc1ccc(O)c(O)c1-3
inactive: outcome [1] | Potency [2] | outcome [3] | Potency [4] | outcome [5] | outcome [6]
active: Potency [7] 1.12 µM

C[N+]1(C)[C@@H]2CC(OC(=O)[C@H](CO)c3ccccc3)C[C@H]1[C@H]1O[C@@H]12 (stereo partly specified)
86.8%: growth, % of control [9]
91.7%: parasite growth remaining, % of DMSO control (lower = more inhibition) [8]
inactive: Potency [10]

CN(N=O)c1cc(O)ccc1O
inactive: outcome [1] | Potency [2] | outcome [3] | Potency [4] | outcome [5] | outcome [6]

CCCCCCC(C)(C)c1ccc([C@@H]2C[C@H](O)CC[C@H]2CCCO)c(O)c1
inactive: outcome [1] | Potency [2] | outcome [3] | Potency [4] | outcome [5] | outcome [6]

C[C@@H]1[C@@H]2Cc3ccc(O)cc3[C@@]1(C)CCN2CC1CC1
inactive: outcome [1] | Potency [2] | outcome [3] | Potency [4] | outcome [5] | outcome [6] | max response [7] 29.7%

NC(Cc1ccc(N(CCCl)CCCl)cc1)C(=O)O (stereo unspecified)
18.8%: activity, percent of control [12]
inactive: outcome [1] | Potency [2] | outcome [3] | Potency [4] | outcome [5] | outcome [6] | max response [7] 8.23%
34.1%: remaining parasite growth % (stronger effect = lower value) [11]
9.39%: remaining proliferation (% of control), lower = more inhibition [13]

C/C(O)=C(\C#N)C(=O)Nc1cc(Br)ccc1Br
inactive: outcome [1] | Potency [2] | outcome [3] | Potency [4] | outcome [5] | outcome [6] | max response [7] -6.48%

O=P(O)(O)C(Cl)(Cl)P(=O)(O)O
inactive: max response [7] -3.79% and -4.92% | Potency [10]

COc1ccc2c(c1)[C@@]13CCCC[C@H]1[C@@H](C2)NCC3
inactive: outcome [1] | Potency [2] | outcome [3] | Potency [4] | outcome [5] | outcome [6]
